Experimental data from ChEMBL document CHEMBL3988442, “University of Dundee, Small-Polar-MMV Screening Library” (2021).
In all, about 48,000 compounds went through this assay and about 13,000 (27%) showed an effect of 50% or more. The list shows a part of the results.

These compounds were tested on Wolbachia pipientis (assay: Anti-Wolbachia Cell-Based Screen). Settings: 5 µM.
Assay type: functional
Set-up: scale not given: in the data most compounds retested in dose-response had high values

| SMILES | Percent Effect |
| --- | --- |
| Cc1ccccc1C(O)CNC(=O)Cc1ccc(F)cc1 (configuration not stated) | -16.74% |
| CC(=O)Nc1nc(C(=O)N2CCCC2Cn2cc(C)cn2)cs1 (configuration not stated) | -2.697% |
| CCOc1cc(C(=O)N2CCCC(c3noc(C)n3)C2)ccn1 (configuration not stated) | -8.742% |
| O=C(NCc1cccc(C(F)(F)F)c1)C(c1cccnc1)N1CCCC1 (configuration not stated) | -10.57% |
| NC(=O)Cn1cc(NC(=O)NCC2CCN(c3ccccc3)C2)cn1 (configuration not stated) | 6.849% |
| Cc1ccc(C(=O)NC2CCN(C(=O)Nc3ccccn3)CC2)o1 | 4.828% |
| Cc1cc(C(=O)N2CCCC(c3cc(=O)nc4n3CCC4)C2)on1 (configuration not stated) | 100.5% |
| N#Cc1ccc(CN2CCC(CN3CCOCC3)C2)cc1 (configuration not stated) | 106.9% |
| NCC1Cc2cccc(-c3ccc(O)c(F)c3)c2O1 (configuration not stated) | 16.35% |
| O=C(Nc1cc(-c2cccnc2)no1)C1CCC1 | 9.123% |
| CCc1ccc(CN2CCc3ncnc(N4CCOCC4)c3CC2)o1.O=C(O)C(F)(F)F | 10.74% |
| Cn1cccc1C(=O)NCc1cnc2n1CCN(C(=O)N1CCCC1)C2 | 10.49% |
| CCOc1cccc2c1OCC(C(=O)NS(=O)(=O)c1cncc(Br)c1)=C2 | 125.8% |
| CCC(CO)N(Cc1ccccn1)C(=O)c1cccc(C#N)c1 (configuration not stated) | -13.95% |
| CCc1noc(CN(CC(=O)N2CCCCC2)c2ccc(C)cc2)n1 | 0.4396% |
| Cc1ccc(CN2CC[C@@H]3OCCN(S(C)(=O)=O)[C@H]3CC2)s1.O=C(O)C(F)(F)F | 114.1% |
| CN(C)C(=O)CS(=O)(=O)Cc1cc(Cl)c2c(c1)OCCCO2 | -2.577% |
| Cc1n[nH]c(C)c1CCNC(=O)C1CCCN(Cc2ccco2)C1 (configuration not stated) | -10.07% |
| OC1(CNc2ccc(Br)cn2)CCOCC1 | 9.923% |
| O=C(NS(=O)(=O)c1cccc(C(F)(F)F)c1)c1cscn1 | 5.239% |
| Cn1ccnc1C(=O)NC[C@@H]1OC[C@H]2CN(CC3CC3)CC[C@H]21.O=C(O)C(F)(F)F | -43.28% |
| CC(=O)N(C)c1nc(CN2CCN(Cc3nccn3C)CC2)cs1 | -41.34% |
| O=C1Nc2ccccc2CC12CCCN2Cc1ccc(C(F)(F)F)cc1 (configuration not stated) | 105.2% |
| COc1cccc2c1OCC(C(=O)NCc1nc3c(s1)CCCC3)C2 (configuration not stated) | -11.26% |
| CCCc1cc(CN(C)C2CC(C)(C)NC(C)(C)C2)n[nH]1 | -6.342% |

| SMILES | Percent Effect |
| --- | --- |
| CCC(=O)Nc1cccc(OCC(=O)N(C)Cc2ccon2)c1 | -42.8% |
| CCN1CCN(C(=O)c2cc(NC(=O)c3ccccc3)n(C)n2)CC1 | 93.08% |
| CNC(=O)NC(=O)CN(C)C(c1cccnc1)c1ccc(F)cc1F (configuration not stated) | -23.22% |
| CN(C)c1ccc(C(=O)N2CCN(C(=O)N3CCCCC3)CC2)nn1 | 6.871% |
| Cc1cnc(C(=O)N2CCC(COCc3ccccc3)C2)cn1 (configuration not stated) | 0.6759% |
| CCOC(=O)CCC(=O)N1CCC(Oc2ccc(C(F)(F)F)cn2)CC1 | 3.938% |
| CCN(Cc1ccccc1)C(=O)CN1CCCC(Cn2cncn2)C1 (configuration not stated) | 3.711% |
| Cc1cccc2c1nc(CCO)n2-c1ccc(NS(C)(=O)=O)nc1 | -11.32% |
| COC(=O)C(c1cc(F)ccc1F)N(C)C(=O)c1cccnc1O (configuration not stated) | 1.784% |
| CN1CCN(C[C@@H]2CN(Cc3c(Cl)cncc3Cl)C[C@@H]2CO)CC1 | -1.243% |
| Cc1cc2nc(-c3cn(C4CCNCC4)nn3)[nH]c2cc1C | -3.563% |
| Cc1noc(-c2ccc(N[C@H]3CCCCNC3=O)nc2)n1 | -0.1994% |
| CN(C)C(=O)Cc1ccc(NC(=O)NC2CC2)cc1 | -3.674% |
| COc1ccc(-c2noc(CN3CC(n4cccn4)C3)n2)c(OC)c1 | 7.442% |
| Cc1ccc(C(C(=O)NCCN2CCCCCC2)N(C)C)cc1 (configuration not stated) | -4.058% |
| Cc1cc(N2CCN(C(=O)CCc3scnc3C)CC2)nc(N)n1 | 8.877% |
| CCN(Cc1ncc(C(C)(C)C)o1)Cc1ccccc1C | -27.71% |
| CC(C)C(O)CNC(=O)Nc1cccc(-c2nccs2)c1 (configuration not stated) | 0.8901% |
| Cn1cc(CN2CCC[C@]3(C(=O)O)CN(c4cnccn4)CC[C@@H]23)cn1 | -2.616% |
| CC(C)SCc1cccc(NC(=O)NC(C)c2nc[nH]n2)c1 (configuration not stated) | -14.93% |
| Cn1c(-c2ccccc2Cl)nc2cc(C(=O)NC(CO)CO)cnc21 | -7.352% |
| COCCNS(=O)(=O)c1cccc2c1CN(C(=O)c1ccccc1)CC2 | 14.65% |
| CN(CCOCC1CC1)C(=O)Nc1ccc([S+](C)[O-])cc1 (configuration not stated) | 90.95% |
| Cc1ccc(N2CCCC(N(C)Cc3cc(C)no3)C2)nn1 (configuration not stated) | 1.683% |
| COc1ccc(-c2noc([C@@H]3C[C@H](NC(=O)NC(C)C)CN3C)n2)cc1 | 2.003% |

| SMILES | Percent Effect |
| --- | --- |
| CC(C)c1cc(C2CCCN2C(=O)CN2C(=O)CCNC2=O)no1 (configuration not stated) | 96.7% |
| CCC1CCCCN1Cc1nc2c(cnn2C)c(=O)[nH]1 (configuration not stated) | 107.5% |
| COc1cccc(S(=O)(=O)N2CCN(C)[C@@H]3CS(=O)(=O)C[C@@H]32)c1 | 0.7716% |
| Cc1ccc(F)c(OC2(C(=O)O)CCN(C(=O)C3CCCC3)CC2)c1 | -29.08% |
| COc1ccc(-c2ccc(C(=O)NS(C)(=O)=O)c(F)c2)cc1 | -4.531% |
| COCC1CN(C(=O)CS(C)(=O)=O)Cc2ncn(CC3CC3)c21 (configuration not stated) | 98.19% |
| CCCc1n[nH]c(C2CN(C(=O)c3cncnc3C)CCO2)n1 (configuration not stated) | 104.8% |
| CCn1c(C)nnc1SCCNC(=O)c1cnc(N(C)C)nc1C | -11.93% |
| CCN(C)CC1CCN(S(=O)(=O)c2cc(C)c(F)cc2Cl)C1 (configuration not stated) | 6.524% |
| COc1ccc(CCC(=O)NCCN2CCC(c3cccs3)CC2)cc1 | 160.9% |
| CC(NC(=O)CCCOc1cccc(F)c1)c1ccncc1 (configuration not stated) | -15.4% |
| Cc1cc(C)n(-c2ccc(C(=O)NCc3cncn3CC(C)C)cc2)n1 | -4.296% |
| CCc1ncc2c(n1)CN(CCCOc1ccc(C#N)cc1)CC2 | -6.685% |
| CCc1noc(C2CCCCN2C(=O)c2ccn(C3CCCC3)n2)n1 (configuration not stated) | 52.74% |
| Cc1ccc(-c2cc(C(=O)NCCCc3csc(N)n3)[nH]n2)o1 | 17.13% |
| Cc1cc(C)n(-c2ccc(C(=O)NCC(CO)Cc3cccs3)cc2)n1 (configuration not stated) | 87.25% |
| CC(C)c1nnc2n1CCN(CC(=O)N1CCc3ccccc3C1)C2 | 2.244% |
| O=C(CCS(=O)(=O)C1CCCC1)N1CCCC(n2ccnc2)C1 (configuration not stated) | 7.067% |
| COCC(=O)N1CCCN(Cc2c(C)nc3ccc(Cl)cn23)CC1 | -0.9556% |
| N#Cc1ccc(N2CCC3(CCC(=O)N3CCN3CCCC3)CC2)nc1.O=C(O)C(F)(F)F.O=C(O)C(F)(F)F | 111.3% |
| OCCN1CCCCC1c1cc[nH]n1 (configuration not stated) | 167% |
| COC(=O)CCC(=O)N1CCC2(CN(Cc3ccc(Cl)cc3)C2)C1 | 100.4% |
| CN(C)C(C(=O)N1Cc2ccccc2C1)c1ccccc1F (configuration not stated) | -6.272% |
| OCc1csc(N2C[C@@H](CN3CCCCCC3)[C@@H](CO)C2)n1 | 103.7% |
| O=C(O)C(F)(F)F.O=C(O)C(F)(F)F.O=C(O)[C@]12CCCN(Cc3ccncc3)C[C@H]1CN(c1ncccn1)C2 | 1.194% |

| SMILES | Percent Effect |
| --- | --- |
| CCCN(C(=O)CCS(=O)(=O)Cc1ccccc1)c1cccc(C)c1 | -47.75% |
| CCc1nc2ccccc2c(=O)n1CC1(O)CCNCC1.Cl | 113.9% |
| CCn1ccnc1-c1nccn1-c1ccccc1CN1CCOCC1 | -5.226% |
| CC(C)C(=O)N1CCCN(C(=O)NC2CCc3ccccc3C2)CC1 (configuration not stated) | 16.47% |
| CN(C)c1ncc(NC(=O)c2cccc(Nc3cnn(C)c3)c2)cn1 | -2.232% |
| CS(=O)(=O)Cc1cccc(C(=O)N2CCCC(n3cccn3)C2)c1 (configuration not stated) | 7.401% |
| CNC(=O)[C@H]1C[C@@H]2CCN(Cc3nccs3)C[C@H]2O1.O=C(O)C(F)(F)F | -7.914% |
| O=C(CCc1ccccc1)C1CCCN(Cc2cncn2C2CC2)C1 (configuration not stated) | -3.844% |
| Cc1cc(NC(=O)N2CCOCC2)nn1-c1ccccc1Cl | -5.01% |
| NS(=O)(=O)CCNC(=O)c1nnn(-c2ccc(F)cc2)c1C1CC1 | 1.057% |
| CCc1nc(N2CCCC(CCCOC)(C(=O)O)C2)ncc1C (configuration not stated) | -7.437% |
| Cc1cnc(N2CCC3(CCN(CC4CCCC4)C3=O)CC2)nc1.O=C(O)C(F)(F)F | 94.42% |
| COc1ccc(CN2CCn3cc(CN4CCCCC4)nc3C2)cc1.O=C(O)C(F)(F)F.O=C(O)C(F)(F)F | 13.43% |
| Nc1cc2c(nn1)CCN(C(=O)Cc1ccc3c(c1)CCO3)C2 | 8.586% |
| O=C(NCCc1nccs1)C1CCCN(Cc2ccco2)C1 (configuration not stated) | -29.34% |
| CC(=O)N1CCCC(C(=O)NCCc2nc(Cc3ccccc3)no2)C1 (configuration not stated) | -1.107% |
| Cc1cc(C)n(CC2CN(CC(=O)NC3CCOCC3)CCO2)n1 (configuration not stated) | 89.87% |
| Cc1nc(CN2CCCN(C(=O)C(C)OCC3CC3)CC2)cs1 (configuration not stated) | 0.6409% |
| N#Cc1ccc(Nc2nc3c(s2)C(=O)CN(CC2CC2)C3)cc1 | 122.3% |
| CN(C)C(=O)CN1CCCC(CCCc2ccccn2)(C(N)=O)C1 (configuration not stated) | 83.83% |
| CCC1=N[C@@]2(CC[C@@H]3CN(C(=O)Nc4ccc(F)cc4)C[C@@H]32)C(=O)N1 | -8.843% |
| Cc1n[nH]c(C2CN(Cc3csc(C4CC4)n3)CCO2)n1 (configuration not stated) | -12.76% |
